Outcome data for 2 compounds are collected here from PubChem BioAssay AID2283186 (EPA ToxCast).

The source made the active and inactive calls. The calls were made as follows: active = hit-call score of the fitted dose curve at least 0.9, where 1 is the maximum; inactive = score below 0.9.

human p21 Activated Kinase 2 (PAK2), PAK2 (gene 5062), sequence (Q13177 whole entry, looked up): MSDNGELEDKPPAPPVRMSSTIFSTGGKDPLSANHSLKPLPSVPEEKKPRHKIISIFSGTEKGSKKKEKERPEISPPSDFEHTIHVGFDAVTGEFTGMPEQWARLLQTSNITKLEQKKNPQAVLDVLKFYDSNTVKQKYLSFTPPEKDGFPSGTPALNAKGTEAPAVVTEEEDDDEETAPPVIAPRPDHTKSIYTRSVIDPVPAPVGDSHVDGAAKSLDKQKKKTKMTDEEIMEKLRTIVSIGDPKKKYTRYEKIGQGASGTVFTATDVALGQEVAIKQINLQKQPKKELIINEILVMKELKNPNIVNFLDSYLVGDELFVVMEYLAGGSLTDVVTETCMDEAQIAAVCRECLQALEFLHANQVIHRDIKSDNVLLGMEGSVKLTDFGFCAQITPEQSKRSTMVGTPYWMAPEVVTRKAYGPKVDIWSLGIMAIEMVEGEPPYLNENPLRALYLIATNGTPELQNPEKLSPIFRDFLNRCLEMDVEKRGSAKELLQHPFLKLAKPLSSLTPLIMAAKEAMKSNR

For the test, the target named is human p21 Activated Kinase 2 (PAK2), PAK2 (gene 5062) (UniProt Q13177). Put plainly: NVS_ENZ_hPAK2: NovaScreen (NVS) Enzymatic Assay for human p21 Activated Kinase 2 (PAK2). How it is done:
NVS_ENZ_hPAK2 is a biochemical, single-readout assay that uses extracted gene-proteins in a cell-free assay. Measurements were taken 1 hour after chemical dosing in a 384-well plate.NVS_ENZ_hPAK2 is one of one assay component(s) measured or calculated from the NVS_ENZ_hPAK2 assay. It is designed to make measurements of enzyme activity, a form of enzyme reporter, as detected with fluorescence intensity signals by Fluorescence and electrophoretic mobility shift technology.Data from the assay component NVS_ENZ_hPAK2 was analyzed into 1 assay endpoint. This assay endpoint, NVS_ENZ_hPAK2, was analyzed in the positive analysis fitting direction relative to DMSO as the negative control and baseline of activity. Using a type of enzyme reporter, loss-of-signal activity can be used to understand changes in the enzymatic activity as they relate to the gene PAK2. Furthermore, this assay endpoint can be referred to as a primary readout, because this assay has produced multiple assay endpoints where this one serves a enzymatic activity function. To generalize the intended target to other relatable targets, this assay endpoint is annotated to the kinase intended target family, where the subfamily is serine/threonine kinase. […]
As for `COCCO`, the compound was called inactive. With `CC(C)(c1ccc(O)cc1)c1ccc(O)cc1` the entry was “inactive”.
